Assay [1] in a line: qHTS assay to identify small molecule antagonists of the thyroid receptor (TR) signaling pathway - cell viability counter screen (AID 743064). Further: nearly all actives have a fitted effect of over 50% in size. Further: potency means the concentration at half of the fitted maximal effect. In a few lines: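 GH3.TRE-Luc rat pituitary cells dosed after 4 hr plating, co-stimulated with T3 at 1 nM final, incubated 23.5 h at 37 C. Viability measured in the same wells by CellTiter-Fluor fluorescence after 30 min further at 37 C.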
(In general: qHTS replaces the single test concentration by a dilution series.)

Assay [2] is described as follows: qHTS assay to identify small molecule antagonists of the thyroid receptor (TR) signaling pathway (AID 743065). Further: series mostly up to about 70 µM; nearly all actives have a fitted effect of over 55% in size. The gist of the method:
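GH3.TRE-Luc rat pituitary cells (two TREs driving luciferase) were dosed with compound, then stimulated with 1 nM T3 (final) for 23.5 h at 37 C. ONE-Glo luminescence was the read-out, with CellTiter-Fluor fluorescence as the cytotoxicity counter-screen.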

Assay [3] relates to thyroid hormone receptor (rat, GH3 cells). As to the kind of experiment: qHTS assay to identify small molecule agonists of the thyroid receptor (TR) signaling pathway (AID 743066; calls by dose curve).
In assay [4] the target is Estrogen receptor (Homo sapiens) (UniProt P03372). Kind of assay: qHTS assay to identify small molecule antagonists of the estrogen receptor alpha (ER-alpha) signaling pathway (AID 743069; active means well fitted curve in the direction sought with a large enough effect in the signal ratio in the repeat runs, not every such curve was filed as active; the % refers to the signal ratio). The gist of the method:
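In this cell-based reporter format, GripTite HEK293 cells harbouring ER-alpha-UAS-bla were grown overnight with 2% charcoal-stripped FBS, dosed with DMSO-dissolved compounds, then challenged with 17beta-estradiol. After 18 hr at 37C, beta-lactamase activity was detected by FRET fluorescence.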

Assay [5] in a line: qHTS assay to identify small molecule antagonists of the estrogen receptor alpha (ER-alpha) signaling pathway - cell viability counter screen (AID 743074; calls by dose curve; further: nearly all actives have a fitted effect of over 45% in size).
In assay [6] the target is Estrogen receptor (Homo sapiens) (UniProt P03372). As to the kind of experiment: qHTS assay to identify small molecule agonists of the estrogen receptor alpha (ER-alpha) signaling pathway (AID 743075; calls by dose curve).
The target in the next assay is Aromatase (Homo sapiens) (UniProt P11511). As to the kind of experiment: qHTS assay to identify aromatase inhibitors (AID 743083). Further: series mostly up to about 70 µM; nearly all actives have a fitted effect of over 55% in size.
Assay [7] can be described thus: qHTS assay to identify aromatase inhibitors - cell viability counter screen (AID 743084).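 Further: cells stimulated with testosterone during compound exposure; nearly all actives have a fitted effect of over 55% in size.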 Further: potency means the concentration at half of the fitted maximal effect.
The target of assay [8] is Aryl hydrocarbon receptor (Homo sapiens) (UniProt P35869). As to the kind of experiment: qHTS assay to identify small molecule that activate the aryl hydrocarbon receptor (AhR) signaling pathway (AID 743085). Further: nearly all actives have a fitted effect of over 15% in size. Further: potency means the concentration at half of the fitted maximal effect.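 On activation: HG2L7.5c1 human HepG2 liver cells with stably integrated DRE-driven firefly reporter; series mostly up to about 70 µM.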 The gist of the method:
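HepG2 cells stably carrying a 20-DRE firefly luciferase reporter (HG2L7.5c1) treated with compound for 24 hr at 37C. Luciferase read by ONE-Glo luminescence, with CellTiter-Fluor viability read first.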

A short description of assay [9]: qHTS assay to identify small molecule that activate the aryl hydrocarbon receptor (AhR) signaling pathway - cell viability counter screen (AID 743086). Further: nearly all actives have a fitted effect of over 45% in size. Further: potency means the concentration at half of the fitted maximal effect. The gist of the method: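 HepG2-AhR-luc (HG2L7.5c1) cells, 4000/well, treated 24 h at 37 C with compound; viability measured as CellTiter-Fluor fluorescence after 30 min in the same wells as the luciferase read.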

The target in assay [10] is Peroxisome proliferator-activated receptor gamma (Homo sapiens) (UniProt P37231). Kind of assay: qHTS assay to identify small molecule agonists of the peroxisome proliferator-activated receptor gamma (PPARg) signaling pathway (AID 743094; active means well fitted activation curve with a large enough effect in the signal ratio in the repeat runs, not every such curve was filed as active; the % refers to the signal ratio). The gist of the method:
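Agonism was assessed in a beta-lactamase reporter system, HEK293H cells with a stably integrated UAS-bla construct under PPARg control; the 17 h treatment at 37C preceded a 1 h room-temperature FRET substrate read.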

Assay [11] shares this target. As to the kind of experiment: qHTS assay to identify small molecule antagonists of the peroxisome proliferator-activated receptor gamma (PPARg) signaling pathway (AID 743191; calls by dose curve; further: series mostly up to about 63 µM; nearly all actives have a fitted effect of over 30% in size). In a few lines:
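GeneBLAzer PPARg UAS-bla HEK293H cells, 5 h post-plating, exposed to compounds 17 h at 37C. LiveBLAzer B/G FRET substrate added for 1 h at room temperature; beta-lactamase reporter read by fluorescence intensity.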

The nature of assay [12]: qHTS assay to identify small molecule antagonists of the peroxisome proliferator-activated receptor gamma (PPARg) signaling pathway - cell viability counter screen (AID 743194). Further: nearly all actives have a fitted effect of over 55% in size. As to conditions: Potency: co-treated with 50 nM rosiglitazone. The gist of the method: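 Cytotoxicity counter screen in PPARg-bla HEK293H cells, same wells as reporter assay. Compounds plus 50 nM rosiglitazone (final) for 17 h at 37 C, then viability read by CellTiter-Glo luminescence.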

A short description of assay [13]: qHTS assay for small molecule agonists of the antioxidant response element (ARE) signaling pathway (AID 743202; active means well fitted activation curve with a large enough effect in the signal ratio in the repeat runs, not every such curve was filed as active; the % refers to the signal ratio). In a few lines:
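HepG2 ARE-bla cells; 16 h treatment at 37 C; FRET-based beta-lactamase fluorescence read after 2 h substrate incubation at room temperature.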

A short description of assay [14]: qHTS assay for small molecule agonists of the antioxidant response element (ARE) signaling pathway - cell viability counter screen (AID 743203; calls by dose curve; further: nearly all actives have a fitted effect of over 55% in size). In a few lines: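 ATP content via CellTiter-Glo luminescence served as the viability measure. Cells: ARE-bla HepG2, 2,000 per well. Exposure: 16 hrs, 37C/5% CO2.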
Assay [15] is described as follows: qHTS assay for small molecule activators of the heat shock response signaling pathway (AID 743210; active means well fitted activation curve with a large enough effect in the signal ratio in the repeat runs, with a control signal flat, not every such curve was filed as active; the % refers to the signal ratio;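 further: HeLa cells with beta-lactamase reporter driven by heat shock elements; series mostly up to about 63 µM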). In a few lines:
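Following overnight attachment, HSE-bla HeLa cells received test compounds for 5 h at 37 C; beta-lactamase activity was then detected via FRET substrate fluorescence.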

A short description of assay [16]: qHTS assay to identify small molecule antagonists of the estrogen receptor alpha (ER-alpha) signaling pathway using the BG1 cell line (AID 743080; calls by dose curve;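 further: BG1 cells stimulated with 17beta-estradiol alongside compound; series mostly up to about 70 µM; nearly all actives have a fitted effect of over 25% in size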). The gist of the method: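 BG1Luc4E2, endogenous ER-alpha, 4xERE-luc; 5 d charcoal-stripped FBS, phenol red free; 24 h plating; cpd + 17beta-estradiol 21.5 h, 37 C/5% CO2; CellTiter-Fluor viability 30 min, then ONE-Glo luciferase 30 min RT.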

A short description of assay [17]: qHTS assay to identify small molecule antagonists of the estrogen receptor alpha (ER-alpha) signaling pathway using the BG1 cell line - cell viability counter screen (AID 743081).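 Further: compound given together with 17beta-estradiol as the ER stimulus; series mostly up to about 70 µM; nearly all actives have a fitted effect of over 45% in size.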
The nature of assay [18]: qHTS assay for small molecule activators of the heat shock response signaling pathway - cell viability counter screen (AID 743209). Further: nearly all actives have a fitted effect of over 50% in size. The gist of the method:
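Compounds dissolved in DMSO were added to overnight-plated HSE-bla HeLa cells and left 5 h at 37 C. Cell viability was quantified by luminescence using CellTiter-Glo.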

Assay [19] has as its target Estrogen receptor (Homo sapiens) (UniProt P03372). Kind of assay: qHTS assay to identify small molecule agonists of the estrogen receptor alpha (ER-alpha) signaling pathway using the BG1 cell line (AID 743079). Further: nearly all actives have a fitted effect of over 20% in size. Further: potency means the concentration at half of the fitted maximal effect.

Records with an inconclusive call do not appear. Calls of active or inactive are those of the source. Unless noted, the call rests on the fitted dose curve; in most records, active means well fitted curve in the direction sought with a large enough effect in the repeat runs; inconclusive means weak or mixed curves; inactive means no such curve, though single readings can be large; an effect the other way counts as inactive or inconclusive.

Aromatase (Homo sapiens), sequence (P11511 whole entry, looked up): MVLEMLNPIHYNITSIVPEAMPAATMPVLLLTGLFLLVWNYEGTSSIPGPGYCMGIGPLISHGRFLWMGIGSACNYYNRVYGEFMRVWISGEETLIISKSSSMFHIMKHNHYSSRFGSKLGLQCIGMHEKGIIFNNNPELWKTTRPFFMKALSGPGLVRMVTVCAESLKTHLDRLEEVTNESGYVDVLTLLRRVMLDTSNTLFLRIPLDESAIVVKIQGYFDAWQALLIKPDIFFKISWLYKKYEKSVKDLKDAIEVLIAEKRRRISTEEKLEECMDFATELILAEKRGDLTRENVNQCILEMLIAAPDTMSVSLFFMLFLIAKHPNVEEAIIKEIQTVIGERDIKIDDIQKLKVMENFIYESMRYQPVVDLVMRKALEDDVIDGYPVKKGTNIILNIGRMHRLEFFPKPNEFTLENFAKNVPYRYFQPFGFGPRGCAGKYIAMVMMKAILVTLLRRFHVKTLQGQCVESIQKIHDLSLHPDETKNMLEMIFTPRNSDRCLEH
Estrogen receptor (Homo sapiens), sequence (P03372 whole entry, looked up): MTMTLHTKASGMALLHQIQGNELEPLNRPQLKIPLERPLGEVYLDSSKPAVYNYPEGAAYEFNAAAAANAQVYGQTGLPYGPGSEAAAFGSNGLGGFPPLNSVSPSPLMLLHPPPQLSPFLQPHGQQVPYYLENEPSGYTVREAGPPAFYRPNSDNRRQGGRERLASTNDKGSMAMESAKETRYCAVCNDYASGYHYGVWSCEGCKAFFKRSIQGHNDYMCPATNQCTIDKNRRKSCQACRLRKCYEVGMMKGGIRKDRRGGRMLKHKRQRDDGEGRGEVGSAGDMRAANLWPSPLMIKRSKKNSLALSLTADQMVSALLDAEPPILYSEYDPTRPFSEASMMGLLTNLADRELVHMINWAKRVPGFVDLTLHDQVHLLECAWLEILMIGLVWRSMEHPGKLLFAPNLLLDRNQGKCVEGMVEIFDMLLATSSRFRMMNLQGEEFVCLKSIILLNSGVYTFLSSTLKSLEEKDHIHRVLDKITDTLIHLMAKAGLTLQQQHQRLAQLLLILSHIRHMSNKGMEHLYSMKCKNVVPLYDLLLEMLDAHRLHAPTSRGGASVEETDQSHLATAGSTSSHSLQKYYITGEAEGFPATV
Aryl hydrocarbon receptor (Homo sapiens), sequence (P35869 whole entry, looked up): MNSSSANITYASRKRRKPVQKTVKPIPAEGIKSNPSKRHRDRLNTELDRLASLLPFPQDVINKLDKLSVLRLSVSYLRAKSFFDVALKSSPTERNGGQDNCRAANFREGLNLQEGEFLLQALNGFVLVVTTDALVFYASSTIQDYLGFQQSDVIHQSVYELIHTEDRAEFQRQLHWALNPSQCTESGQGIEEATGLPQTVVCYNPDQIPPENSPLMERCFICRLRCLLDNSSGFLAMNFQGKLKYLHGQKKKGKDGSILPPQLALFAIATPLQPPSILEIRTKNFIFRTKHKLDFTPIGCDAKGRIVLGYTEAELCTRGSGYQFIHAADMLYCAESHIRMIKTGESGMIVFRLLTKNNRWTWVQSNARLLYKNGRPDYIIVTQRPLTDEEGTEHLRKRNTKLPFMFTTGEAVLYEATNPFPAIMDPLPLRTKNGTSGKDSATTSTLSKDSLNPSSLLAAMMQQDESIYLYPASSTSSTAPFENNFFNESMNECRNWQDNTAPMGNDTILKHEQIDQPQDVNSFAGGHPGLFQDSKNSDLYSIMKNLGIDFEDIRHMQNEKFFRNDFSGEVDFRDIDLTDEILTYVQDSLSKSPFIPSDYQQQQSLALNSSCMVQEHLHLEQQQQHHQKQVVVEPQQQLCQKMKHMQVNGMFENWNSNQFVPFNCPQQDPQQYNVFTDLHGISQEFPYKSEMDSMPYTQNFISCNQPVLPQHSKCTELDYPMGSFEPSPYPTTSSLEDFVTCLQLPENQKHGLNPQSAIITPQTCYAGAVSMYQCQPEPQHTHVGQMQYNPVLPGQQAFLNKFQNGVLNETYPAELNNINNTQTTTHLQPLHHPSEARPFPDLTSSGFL
Peroxisome proliferator-activated receptor gamma (Homo sapiens), sequence (P37231 whole entry, looked up): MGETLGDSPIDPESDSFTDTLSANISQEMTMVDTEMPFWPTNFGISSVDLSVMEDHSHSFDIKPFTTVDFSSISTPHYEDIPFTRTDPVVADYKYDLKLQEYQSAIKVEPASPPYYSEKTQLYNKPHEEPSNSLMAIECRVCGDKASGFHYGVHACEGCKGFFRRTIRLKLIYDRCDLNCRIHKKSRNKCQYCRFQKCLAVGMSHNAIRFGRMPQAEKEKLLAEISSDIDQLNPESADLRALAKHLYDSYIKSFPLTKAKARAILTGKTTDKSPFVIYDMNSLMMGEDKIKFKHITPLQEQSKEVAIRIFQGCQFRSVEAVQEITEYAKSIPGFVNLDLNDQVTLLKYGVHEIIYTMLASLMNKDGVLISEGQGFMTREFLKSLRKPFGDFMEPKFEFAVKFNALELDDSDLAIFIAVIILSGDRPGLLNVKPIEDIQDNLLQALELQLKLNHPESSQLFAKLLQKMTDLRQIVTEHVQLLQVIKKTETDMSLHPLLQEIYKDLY

As for `CC(C)(C)N(NC(=O)c1ccc(Cl)cc1)C(=O)c1ccccc1`, the results for the Potency in assay [1], in [7] and in assay [9] were 3.42 µM (active), 7.65 µM (active) and 17.1 µM (active), respectively. The Potency entry (in assay [2]; in assay [3]; in assay [4]; in assay [5]; in [6]; in the assay with Aromatase (Homo sapiens)) was “inactive” throughout. Besides, the Potency entry in [8], in assay [10], in [11], in assay [12], in assay [13] and in assay [14] was “inactive” throughout. Besides, the Potency entry in [15] was “inactive”.
Consider `CCOP(=S)(OCC)SCSc1cc(Cl)ccc1Cl`, for which the Potency result in assay [1], in assay [2], in assay [3], in assay [4], in [5] and in assay [6] was “inactive” each time. Further, the Potency entry (in assay [16]; in [17]; in the assay with Aromatase (Homo sapiens); in assay [7]; in assay [8]; in assay [9]) was “inactive” each time. Besides, the Potency entry in [10], in assay [12], in [13], in assay [14], in assay [18] and in [15] was “inactive” each time.
For `CCNC(=O)NC(=O)/C(C#N)=N/OC`, the Potency result in assay [1], in [2], in assay [3], in [5], in [6] and in assay [19] was “inactive” each time. Also, the Potency entry (in assay [16]; in assay [17]; with Aromatase (Homo sapiens); in [7]; in assay [8]; in assay [9]) was “inactive” in each case. Also, the Potency entry in assay [10], in assay [11], in assay [13], in assay [14], in assay [18] and in assay [15] was “inactive” in each case.
For `CN1CC[C@]23c4c5ccc(O)c4O[C@H]2[C@@H](O)CC[C@H]3[C@H]1C5`, the Potency entry in [1], in [2], in assay [3], in assay [5], in [6] and in assay [19] was “inactive” each time. For the same compound, the Potency entry (in assay [16]; in [17]; with Aromatase (Homo sapiens); in [7]; in [9]; in [10]) was “inactive” throughout. Also, the Potency entry in assay [12], in assay [13], in [14] and in assay [18] was “inactive” throughout.
With `Nc1ccc2c(c1)Cc1ccccc1-2`, the Potency result in [1], in assay [2], in assay [3], in assay [4], in assay [5] and in assay [17] was “inactive” each time. Further, the Potency result (with Aromatase (Homo sapiens); in [7]; in assay [9]; in [12]; in [14]; in assay [18]) was “inactive” throughout. The Potency entry in assay [15] was “inactive”. Besides, the Potency was 4.3 µM (active) in [19] and 68.2 µM (active) in [8].
In the case of `CCCCCCCCCCCCN(C)C`, the Potency entry in assay [1], in assay [2], in assay [3], in assay [5], in [6] and in assay [19] was “inactive” throughout. Further, the Potency result (in assay [16]; in [17]; with Aromatase (Homo sapiens); in assay [7]; in [8]; in [9]) was “inactive” throughout. The Potency entry in assay [14] and in assay [15] was “inactive” throughout.
In the case of `O=C=NC1CCCCC1`, the Potency result in assay [1], in [2], in assay [3], in assay [5], in [6] and in assay [17] was “inactive” in each case. For the same compound, the Potency result (in the assay with Aromatase (Homo sapiens); in assay [7]; in assay [9]; in [10]; in [13]; in [14]) was “inactive” each time. The Potency result in assay [18] and in assay [15] was “inactive” each time. The Potency in assay [19] was 12.2 µM (active); in assay [8], 54.6 µM (active).
As for `CCCC(C)(COC(N)=O)COC(=O)NC(C)C` (configuration not stated), the Potency result in [1], in assay [2], in [3], in assay [5], in assay [6] and in assay [19] was “inactive” in each case. Besides, the Potency result (in assay [16]; in assay [17]; in the assay with Aromatase (Homo sapiens); in [7]; in [8]; in [9]) was “inactive” in each case. The Potency result in [12], in [13], in assay [14], in [18] and in assay [15] was “inactive” in each case.
`CC(C)OC(=O)Cc1ccccc1`: the Potency result in assay [1], in [2], in assay [3], in [4], in assay [5] and in assay [6] was “inactive” throughout. Besides, the Potency result (in assay [19]; in [17]; with Aromatase (Homo sapiens); in assay [7]; in [9]; in [10]) was “inactive” each time. The Potency entry in [12], in assay [13], in [14], in assay [18] and in [15] was “inactive” throughout.
